Experimental data taken from PubChem BioAssay (NCI).
The panel holds about 83,000 compounds, 20% with a hit somewhere; the sample as a whole holds those more often.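 The endpoint reported here, percent growth, reads 100 for growth as untreated, 0 for no net growth and -100 for all cells dead.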 Unmarked numbers belong to inactive results. Activity calls are given as the source filed them. Rule for the calls: active = growth percent below 10; inactive = the rest.

What was measured:
Experiment in all cases: NCI-60 one-dose screen, 48 h (100 = growth as untreated, 0 = no growth, -100 = all killed)
Conditions in all cases: 10 µM unless noted
SK-MEL-2 melanoma = tested on: SK-MEL-2 melanoma
EKVX NSCLC = tested on: EKVX NSCLC
SN12C renal = tested on: SN12C renal
UO-31 renal = tested on: UO-31 renal
TK-10 renal = tested on: TK-10 renal
ACHN renal = tested on: ACHN renal
CAKI-1 renal = tested on: CAKI-1 renal
A498 renal = tested on: A498 renal
CCRF-CEM leukemia = tested on: CCRF-CEM leukemia
MOLT-4 leukemia = tested on: MOLT-4 leukemia
SR leukemia = tested on: SR leukemia
RPMI-8226 leukemia = tested on: RPMI-8226 leukemia
OVCAR-8 ovarian = tested on: OVCAR-8 ovarian
OVCAR-5 ovarian = tested on: OVCAR-5 ovarian
OVCAR-4 ovarian = tested on: OVCAR-4 ovarian
SK-OV-3 ovarian = tested on: SK-OV-3 ovarian
IGROV1 ovarian = tested on: IGROV1 ovarian
OVCAR-3 ovarian = tested on: OVCAR-3 ovarian
HS 578T breast = tested on: HS 578T breast
NCI/ADR-RES ovarian = tested on: NCI/ADR-RES ovarian

SMILES	growth (SK-MEL-2 melanoma)	growth (EKVX NSCLC)	growth (SN12C renal)	growth (UO-31 renal)	growth (TK-10 renal)	growth (ACHN renal)	growth (CAKI-1 renal)	growth (A498 renal)	growth (CCRF-CEM leukemia)	growth (MOLT-4 leukemia)	growth (SR leukemia)	growth (RPMI-8226 leukemia)	growth (OVCAR-8 ovarian)	growth (OVCAR-5 ovarian)	growth (OVCAR-4 ovarian)	growth (SK-OV-3 ovarian)	growth (IGROV1 ovarian)	growth (OVCAR-3 ovarian)	growth (HS 578T breast)	growth (NCI/ADR-RES ovarian)
Cn1cc(NC(=O)c2cc(NC(=O)c3ccc(/C=C/c4ccccc4)cc3)cn2C)cc1C(=O)NCCCN1CCOCC1	99.6%	89.6%	43.4%	61.6%	87.9%	70.7%	55.6%	90.6%	-8.72% (active)	-23.6% (active)	-22.3% (active)	-47.7% (active)	15.4%	93.9%	63%	98.4%	58.3%	24.5%	64.6%	90.2%
O=c1oc2ccc(Br)cc2cc1C1=CSc2nc3sc4c(c3c(=O)n2N=C1)CCCC4	98.6%	97%	103%	69.8%	175%	99.4%	96.2%	177%	84.4%	93.2%	86.6%	101%	99.9%	102%	86.1%	80.3%	90.8%	115%	93.1%	106%
O=S(=O)(Nc1cccc(-n2cnc3cc(-c4ccc(O)cc4)ccc32)c1)C1CC1	51.7%	46.4%	34.8%	21%	65%	21.3%	18.9%	30.6%	23.6%	13.7%	13.2%	23.9%	19.8%	47.1%	48.3%	35.6%	35.3%	2.82% (active)	-20.1% (active)	25.1%
Cc1ccccc1[C@H]1C(C(=O)c2ccc(Cl)cc2)C2(N[C@@H]1c1ccccc1)C(=O)Nc1ccccc12 (stereo not given in full)	-76.3% (active)	-15.6% (active)	-94.9% (active)	0.424% (active)	-8.15% (active)	-13.9% (active)	3.96% (active)	-8.76% (active)	-13.8% (active)	-18% (active)	-17.1% (active)	-24.2% (active)	-67.9% (active)	-46.6% (active)	8.21% (active)	-3.38% (active)	5.88% (active)	-58.4% (active)	-28.8% (active)	-68.2% (active)
Cc1occc1C(=O)NN1C(=O)/C(=C/C=C/c2ccc([N+](=O)[O-])o2)SC1=S	-71.8% (active)	-52.1% (active)	-88.1% (active)	-96.3% (active)	-49.7% (active)	-100% (active)	-59.7% (active)	95.3%	0.965% (active)	5.26% (active)	5.76% (active)	-8.57% (active)	-53.9% (active)	-93.3% (active)	-85% (active)	20.1%	-87.6% (active)	-100% (active)	19.4%	-6.81% (active)
COc1ccc(-c2nc3cc(C)ccc3n2CC(=O)N=Nc2c(O)[nH]c3ccccc23)cc1	58%	46%	-91.7% (active)	53.7%	73.6%	-12.5% (active)	53.3%	102%	79.1%	13.2%	0.97% (active)	59.3%	-58.1% (active)	13.8%	-25.3% (active)	47.8%	59.3%	-33.8% (active)	4.27% (active)	-47.1% (active)
O=C(COc1ccc(NC(=O)Nc2ccc(Cl)c(Cl)c2)cc1)N=Nc1c(O)[nH]c2ccc([N+](=O)[O-])cc12	48.7%	85.6%	52.6%	85.3%	113%	77.8%	72%	98.2%	30.4%	28%	25.5%	55.4%	78.1%	74.4%	75.2%	95.2%	74.4%	56.8%	57.4%	100%
COc1c(F)ccc(C(=O)Nc2ccc3nc(NC(=O)C4CCCN(S(=O)(=O)c5ccc(C#N)cc5)C4)sc3c2)c1F (stereo not given)	97.1%	96.2%	94.6%	68.8%	112%	97.4%	90.6%	101%	92.2%	62.4%	74.4%	70.1%	111%	103%	86.3%	103%	97.1%	102%	79.1%	96.1%
O=c1oc2ccccc2cc1-c1csc(N=Nc2c(O)[nH]c3ccc(Cl)cc23)n1	112%	100%	97.9%	97.7%	109%	110%	106%	98.6%	103%	109%	96.3%	117%	110%	116%	99.5%	94.1%	120%	102%	99.2%	103%
O=C(NN1C(=O)/C(=C/C=C/c2ccc([N+](=O)[O-])o2)SC1=S)c1ccccc1O	-86.9% (active)	-94.1% (active)	-98.2% (active)	-99.5% (active)	-87.6% (active)	-100% (active)	-100% (active)	-61.2% (active)	5.02% (active)	6.95% (active)	3.37% (active)	-4.22% (active)	-68.2% (active)	-98.8% (active)	-100% (active)	-9.85% (active)	-95.5% (active)	-100% (active)	-5.32% (active)	-0.0269% (active)
COc1c(F)ccc(C(=O)Nc2ccc3nc(NC(=O)C4CCCN(S(=O)(=O)c5ccc(C(F)(F)F)cc5)C4)sc3c2)c1F (stereo not given)	84.7%	103%	82.4%	55.3%	99.9%	72.3%	61.2%	96.7%	89.5%	47.2%	43.4%	54.3%	95.8%	100%	69.1%	103%	70.5%	78.2%	51.4%	80%
S=C(Nc1ccc(OCc2nc3ccccc3[nH]2)cc1)NC1CCCCC1	123%	104%	87.8%	96.8%	130%	101%	100%	150%	95%	98.3%	105%	101%	95.1%	117%	102%	108%	107%	123%	102%	106%
CC1(C)CC[C@]2(C(=O)O)CC[C@]3(C)C(=CCC4[C@@]5(C)C[C@@H](O)[C@@H]6OC(c7cccc(Br)c7)OC[C@@]6(C)C5CC[C@]43C)C2C1 (stereo not given in full)	65.8%	27.8%	46.3%	30.3%	35.4%	19.4%	39.4%	69.5%	27.5%	13.2%	30.6%	18.9%	40%	67.5%	52.4%	101%	66.7%	34.9%	65.3%	40.6%
Cn1cc(-c2cc(N)n3nc(-c4cn(C)c5ccccc45)cc3n2)c2cc(Cl)ccc21	-87.4% (active)	-31% (active)	-53.9% (active)	-88.5% (active)	-42.9% (active)	-28.2% (active)	-82.5% (active)	-24.8% (active)	-5.76% (active)	-6.02% (active)	4.5% (active)	-8.66% (active)	-91% (active)	-13.9% (active)	-34.5% (active)	72.1%	-4.76% (active)	-44.6% (active)	-11.1% (active)	-11.5% (active)
COc1cc(-c2nc3ccc(C)cc3[nH]2)ccc1OCc1nnc(-c2ccc(Br)cc2)o1	83%	42.7%	36.2%	43%	33.2%	55.9%	44.6%	89.3%	26.4%	25%	-16% (active)	-12.9% (active)	28.4%	92.1%	10.6%	59.3%	64.2%	39.1%	-4.08% (active)	71.4%
